{"source": "PubChem BioAssay AID1159580", "about": "(chemical genetic matrix, 2015)", "assay": "chemical genetic growth profiling, strain panel (AID 1159580);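 further: tested at 20 µM; growth read once vehicle control cultures reached saturation at 30 °C; 1 = growth at the plate median or of vehicle wells; lower values mean less growth of the strain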", "settings": "growth OD", "note": "The whole screen tested about 5,500 compounds, of which about 2,000 (36%) were called active. Another 18% or so got no clear call; they are omitted. This is one part of the list. Unmarked numbers belong to inactive results. No stated cut-off is given here; in the data, active means normalized growth mostly below about 0.91 (no sharp cut-off); inconclusive means no clear call, values can overlap the other calls; inactive means mostly above about 0.92.", "data": [{"smiles": "CCCCCCCCCCCC1=C(O)C(=O)C=C(O)C1=O", "values": [{"measurement": "normalized growth", "setting": "S. cerevisiae deletion strains, locus YJL168C, strain set2, hits give low values", "value": 0.975}, {"measurement": "normalized growth", "setting": "S. cerevisiae deletion strains, locus YJL187C, strain SWE1 (second series), hits give low values", "value": 0.981}, {"measurement": "normalized growth", "setting": "S. cerevisiae deletion strains, locus YJR043C, strain POL32, hits give low values", "value": "0.584 (active)"}, {"measurement": "normalized growth", "setting": "S. cerevisiae deletion strains, locus YKL068W, hits give low values", "value": "0.936 (active)"}, {"measurement": "normalized growth", "setting": "S. cerevisiae deletion strains, locus YKL085W, strain MDH1 (second series), hits give low values", "value": "0.513 (active)"}, {"measurement": "normalized growth", "setting": "S. cerevisiae deletion strains, locus YKL085W, strain MDH1, hits give low values", "value": "0.513 (active)"}, {"measurement": "normalized growth", "setting": "S. cerevisiae deletion strains, locus YKL160W, strain elf1, hits give low values", "value": "0.805 (active)"}, {"measurement": "normalized growth", "setting": "S. cerevisiae deletion strains, locus YKR001C, strain vps1, hits give low values", "value": "0.776 (active)"}, {"measurement": "normalized growth", "setting": "S. cerevisiae deletion strains, locus YKR026C, strain gcn3, hits give low values", "value": "0.82 (active)"}, {"measurement": "normalized growth", "setting": "S. cerevisiae deletion strains, locus YKR091W, strain srl3, hits give low values", "value": "0.911 (active)"}, {"measurement": "normalized growth", "setting": "S. cerevisiae deletion strains, locus YLL001W, strain dnm1, hits give low values", "value": "0.502 (active)"}, {"measurement": "normalized growth", "setting": "S. cerevisiae deletion strains, locus YLL026W, hits give low values", "value": 0.972}, {"measurement": "normalized growth", "setting": "S. cerevisiae deletion strains, locus YLL041C, strain sdh2, hits give low values", "value": 0.933}, {"measurement": "normalized growth", "setting": "S. cerevisiae deletion strains, locus YLR027C, strain aat2, hits give low values", "value": "0.839 (active)"}, {"measurement": "normalized growth", "setting": "S. cerevisiae deletion strains, locus YLR039C, strain RIC1, hits give low values", "value": "0.296 (active)"}, {"measurement": "normalized growth", "setting": "S. cerevisiae deletion strains, locus YLR058C, strain SHM2, hits give low values", "value": 1}, {"measurement": "normalized growth", "setting": "S. cerevisiae deletion strains, locus YLR102C, strain apc9, hits give low values", "value": 0.974}, {"measurement": "normalized growth", "setting": "S. cerevisiae deletion strains, locus YLR221C, strain rsa3, hits give low values", "value": "0.801 (active)"}, {"measurement": "normalized growth", "setting": "S. cerevisiae deletion strains, locus YLR258W, strain gsy2, hits give low values", "value": "0.911 (active)"}, {"measurement": "normalized growth", "setting": "S. cerevisiae deletion strains, locus YLR262C, strain YPT6 (second series), hits give low values", "value": "0.477 (active)"}, {"measurement": "normalized growth", "setting": "S. cerevisiae deletion strains, locus YLR262C, strain YPT6, hits give low values", "value": "0.414 (active)"}, {"measurement": "normalized growth", "setting": "S. cerevisiae deletion strains, locus YLR268W, strain sec22, hits give low values", "value": "0.756 (active)"}, {"measurement": "normalized growth", "setting": "S. cerevisiae deletion strains, locus YLR320W, strain mms22, hits give low values", "value": "0.83 (active)"}, {"measurement": "normalized growth", "setting": "S. cerevisiae deletion strains, locus YLR330W, strain CHS5, hits give low values", "value": "0.842 (active)"}, {"measurement": "normalized growth", "setting": "S. cerevisiae deletion strains, locus YLR342W, strain FKS1 (second series), hits give low values", "value": 0.886}, {"measurement": "normalized growth", "setting": "S. cerevisiae deletion strains, locus YLR342W, strain FKS1, hits give low values", "value": "0.72 (active)"}, {"measurement": "normalized growth", "setting": "S. cerevisiae deletion strains, locus YLR357W, strain rsc2, hits give low values", "value": "0.441 (active)"}, {"measurement": "normalized growth", "setting": "S. cerevisiae deletion strains, locus YLR370C, strain arc18, hits give low values", "value": "0.242 (active)"}, {"measurement": "normalized growth", "setting": "S. cerevisiae deletion strains, locus YLR371W, strain rom2, hits give low values", "value": 0.945}, {"measurement": "normalized growth", "setting": "S. cerevisiae deletion strains, locus YLR384C, strain iki3, hits give low values", "value": 0.989}, {"measurement": "normalized growth", "setting": "S. cerevisiae deletion strains, locus YLR418C, strain cdc73, hits give low values", "value": "0.819 (active)"}, {"measurement": "normalized growth", "setting": "S. cerevisiae deletion strains, locus YML016C, strain PPZ1, hits give low values", "value": 0.991}, {"measurement": "normalized growth", "setting": "S. cerevisiae deletion strains, locus YML032C, strain rad52, hits give low values", "value": "0.882 (active)"}, {"measurement": "normalized growth", "setting": "S. cerevisiae deletion strains, locus YML120C, strain ndi1, hits give low values", "value": 0.952}, {"measurement": "normalized growth", "setting": "S. cerevisiae deletion strains, locus YML124C, strain tub3, hits give low values", "value": 0.975}, {"measurement": "normalized growth", "setting": "S. cerevisiae deletion strains, locus YMR058W, strain fet3, hits give low values", "value": "0.0857 (active)"}, {"measurement": "normalized growth", "setting": "S. cerevisiae deletion strains, locus YMR078C, strain ctf18, hits give low values", "value": 0.96}, {"measurement": "normalized growth", "setting": "S. cerevisiae deletion strains, locus YMR125W, strain sto1, hits give low values", "value": "0.832 (active)"}, {"measurement": "normalized growth", "setting": "S. cerevisiae deletion strains, locus YMR129W, hits give low values", "value": "0.883 (active)"}, {"measurement": "normalized growth", "setting": "S. cerevisiae deletion strains, locus YMR205C, strain PFK2, hits give low values", "value": 0.901}, {"measurement": "normalized growth", "setting": "S. cerevisiae deletion strains, locus YMR223W, strain ubp8, hits give low values", "value": "0.87 (active)"}, {"measurement": "normalized growth", "setting": "S. cerevisiae deletion strains, locus YMR231W, strain pep5, hits give low values", "value": "0.69 (active)"}, {"measurement": "normalized growth", "setting": "S. cerevisiae deletion strains, locus YMR263W, strain SAP30, hits give low values", "value": "0.766 (active)"}, {"measurement": "normalized growth", "setting": "S. cerevisiae deletion strains, locus YMR307W, strain GAS1, hits give low values", "value": "0.378 (active)"}, {"measurement": "normalized growth", "setting": "S. cerevisiae deletion strains, locus YNL067W, strain RPL9B, hits give low values", "value": "0.823 (active)"}, {"measurement": "normalized growth", "setting": "S. cerevisiae deletion strains, locus YNL071W, strain lat1, hits give low values", "value": "0.912 (active)"}, {"measurement": "normalized growth", "setting": "S. cerevisiae deletion strains, locus YNL128W, strain TEP1, hits give low values", "value": "0.683 (active)"}, {"measurement": "normalized growth", "setting": "S. cerevisiae deletion strains, locus YNL209W, strain ssb2, hits give low values", "value": "0.61 (active)"}, {"measurement": "normalized growth", "setting": "S. cerevisiae deletion strains, locus YNL233W, strain BNI4, hits give low values", "value": "0.857 (active)"}, {"measurement": "normalized growth", "setting": "S. cerevisiae deletion strains, locus YNL248C, strain rpa49, hits give low values", "value": "0.757 (active)"}, {"measurement": "normalized growth", "setting": "S. cerevisiae deletion strains, locus YNL250W, strain rad50, hits give low values", "value": "0.738 (active)"}, {"measurement": "normalized growth", "setting": "S. cerevisiae deletion strains, locus YNL271C, strain bni1, hits give low values", "value": "0.636 (active)"}, {"measurement": "normalized growth", "setting": "S. cerevisiae deletion strains, locus YNL298W, strain CLA4, hits give low values", "value": "0.66 (active)"}, {"measurement": "normalized growth", "setting": "S. cerevisiae deletion strains, locus YNL307C, strain MCK1, hits give low values", "value": "0.857 (active)"}, {"measurement": "normalized growth", "setting": "S. cerevisiae deletion strains, locus YNL322C, strain KRE1 (second series), hits give low values", "value": 0.922}, {"measurement": "normalized growth", "setting": "S. cerevisiae deletion strains, locus YNR049C, strain mso1, hits give low values", "value": "0.638 (active)"}, {"measurement": "normalized growth", "setting": "S. cerevisiae deletion strains, locus YNR052C, strain pop2, hits give low values", "value": "0.866 (active)"}, {"measurement": "normalized growth", "setting": "S. cerevisiae deletion strains, locus YOL012C, strain htz1", "value": 0.529}, {"measurement": "normalized growth", "setting": "S. cerevisiae deletion strains, locus YOL147C, strain pex11, hits give low values", "value": "0.871 (active)"}, {"measurement": "normalized growth", "setting": "S. cerevisiae deletion strains, locus YOR001W, strain rrp6, hits give low values", "value": "0.86 (active)"}, {"measurement": "normalized growth", "setting": "S. cerevisiae deletion strains, locus YOR061W, strain CKA2, hits give low values", "value": 0.986}, {"measurement": "normalized growth", "setting": "S. cerevisiae deletion strains, locus YOR069W, strain VPS5, hits give low values", "value": 0.983}, {"measurement": "normalized growth", "setting": "S. cerevisiae deletion strains, locus YOR070C, strain gyp1, hits give low values", "value": 0.97}, {"measurement": "normalized growth", "setting": "S. cerevisiae deletion strains, locus YOR080W, strain dia2, hits give low values", "value": 0.946}, {"measurement": "normalized growth", "setting": "S. cerevisiae deletion strains, locus YOR083W, strain WHI5, hits give low values", "value": "0.807 (active)"}, {"measurement": "normalized growth", "setting": "S. cerevisiae deletion strains, locus YOR106W, strain vam3, hits give low values", "value": "0.637 (active)"}, {"measurement": "normalized growth", "setting": "S. cerevisiae deletion strains, locus YOR136W, strain idh2, hits give low values", "value": "0.919 (active)"}, {"measurement": "normalized growth", "setting": "S. cerevisiae deletion strains, locus YOR144C, strain elg1, hits give low values", "value": "0.877 (active)"}, {"measurement": "normalized growth", "setting": "S. cerevisiae deletion strains, locus YOR184W, strain ser1, hits give low values", "value": 0.875}, {"measurement": "normalized growth", "setting": "S. cerevisiae deletion strains, locus YOR265W, strain rbl2, hits give low values", "value": "0.867 (active)"}, {"measurement": "normalized growth", "setting": "S. cerevisiae deletion strains, locus YOR270C, strain vph1, hits give low values", "value": "0.298 (active)"}, {"measurement": "normalized growth", "setting": "S. cerevisiae deletion strains, locus YOR290C, strain snf2, hits give low values", "value": "0.471 (active)"}, {"measurement": "normalized growth", "setting": "S. cerevisiae deletion strains, locus YOR316C, strain cot1, hits give low values", "value": 0.999}, {"measurement": "normalized growth", "setting": "S. cerevisiae deletion strains, locus YPL051W, strain arl3, hits give low values", "value": "0.768 (active)"}, {"measurement": "normalized growth", "setting": "S. cerevisiae deletion strains, locus YPL055C, strain LGE1, hits give low values", "value": "0.483 (active)"}, {"measurement": "normalized growth", "setting": "S. cerevisiae deletion strains, locus YPL078C, strain atp4, hits give low values", "value": "0.647 (active)"}, {"measurement": "normalized growth", "setting": "S. cerevisiae deletion strains, locus YPL106C, strain sse1, hits give low values", "value": "0.794 (active)"}, {"measurement": "normalized growth", "setting": "S. cerevisiae deletion strains, locus YPL240C, strain hsp82, hits give low values", "value": "0.907 (active)"}, {"measurement": "normalized growth", "setting": "S. cerevisiae deletion strains, locus YPL241C, strain CIN2, hits give low values", "value": "0.851 (active)"}, {"measurement": "normalized growth", "setting": "S. cerevisiae deletion strains, locus YPR119W, strain clb2, hits give low values", "value": 0.986}, {"measurement": "normalized growth", "setting": "S. cerevisiae deletion strains, locus YPR141C, strain kar3, hits give low values", "value": "0.735 (active)"}, {"measurement": "normalized growth", "setting": "S. cerevisiae deletion strains, locus YPR163C, strain tif3, hits give low values", "value": 0.977}, {"measurement": "normalized growth", "setting": "S. cerevisiae deletion strains, locus YPR167C, strain met16, hits give low values", "value": "0.846 (active)"}, {"measurement": "normalized growth", "setting": "S. cerevisiae deletion strains, strain wtn01, hits give low values", "value": "0.871 (active)"}, {"measurement": "normalized growth", "setting": "S. cerevisiae strains, strain wild type, hits give low values", "value": "0.693 (active)"}]}]}
